# According to the supplement of paper PMC7801607:
# How the values were obtained:
# [1] = tested on: CHO; test: % viability of CHO cells (MTT); higher = less toxic; details: 48 h
# Outline: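 CHO cells seeded at 10^6 cells/well were exposed to compound at 2 or 20 µM for 48 h. Survival, as percent of untreated cells, was measured with the colorimetric tetrazolium (MTT) assay.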
# [2] = tested on: HepG2-A16-CD81; test: % inhibition of HepG2 viability (CellTiter-Glo); higher = more toxic; details: 5 µM;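 note: HepG2-A16-CD81 hepatoma cells plated as in the liver-stage assay but without sporozoites, with DMSO wells as negative and 25 µM puromycin as positive control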
# [3] = tested on: Plasmodium falciparum NF54 stage IV/V gametocytes; test: % inhibition of gametocyte viability (PrestoBlue); higher = more inhibition; details: 48 h
# Outline: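 Compound was tested at 1 or 5 µM against Stage IV/V NF54 gametocytes plated at 100 µL/well (2% gametocytaemia, 5% haematocrit). After 48 h of stationary, hypoxic incubation at 37 °C, 10 µL PrestoBlue was added for 2 h before reading 612 nm fluorescence from 70 µL of transferred supernatant. Gametocyte viability inhibition, as a percentage, was scaled against vehicle and kill controls from a single run.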
# [4] = tested on: Plasmodium falciparum NF54 asexual blood stage; test: % inhibition of asexual blood stage proliferation (pLDH); higher = more inhibition; details: 72 h
# Outline: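 In 96-well plates, compound at 2 or 20 µM was added to Plasmodium falciparum NF54 ring-stage cultures (1% haematocrit, 2% parasitaemia). Plates were incubated for 72 h at 37 °C in 4% CO2, 3% O2 and 93% N2, and survival was then read at 620 nm using the parasite lactate dehydrogenase assay. Inhibition of asexual proliferation, expressed as a percentage, was normalised to controls.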
# [5] = tested on: Plasmodium falciparum NF54 stage IV/V gametocytes; test: % inhibition of gametocyte viability (ATP bioluminescence); higher = more inhibition; details: 24 h
# Outline: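 Density gradients were used to enrich stage IV/V NF54 gametocytes, which were then seeded into 96-well plates at 30,000 per well with compound at 1 or 5 µM. The plates were incubated at 37 °C for 24 h, and ATP was measured with the Promega BacTiter Glo bioluminescence system. Percent inhibition of gametocyte viability was normalised to the plate controls from a single run.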
# [6] = tested on: Plasmodium falciparum NF54 stage IV/V gametocytes; test: % inhibition of gametocyte viability (luciferase reporter); higher = more inhibition; details: 48 h
# Outline: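 Luminescence from 30 µL lysate combined with 30 µL Promega luciferin substrate was recorded on a GloMax-Multi+ reader using 10 s integration. The lysate came from stage IV/V NF54-Pfs16-GFP-Luc gametocytes (2% gametocytaemia, 2% haematocrit) held with compound at 1 or 5 µM for 48 h at 37 °C under stationary, hypoxic conditions. Percent inhibition was normalised against controls run once.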
Structure (SMILES),% viability of CHO cells ([1]; 2 µM) [%],% viability of CHO cells ([1]; 20 µM) [%],% inhibition of HepG2 viability [2] [%],% inhibition of gametocyte viability ([3]; 1 µM) [%],% inhibition of gametocyte viability ([3]; 5 µM) [%],% inhibition of asexual blood stage proliferation ([4]; 2 µM) [%],% inhibition of asexual blood stage proliferation ([4]; 20 µM) [%],% inhibition of gametocyte viability ([5]; 1 µM) [%],% inhibition of gametocyte viability ([5]; 5 µM) [%],% inhibition of gametocyte viability ([6]; 1 µM) [%],% inhibition of gametocyte viability ([6]; 5 µM) [%]
CCCCc1ccc(-c2nc(C)c(C(=O)OC)s2)cc1,113,102,0.116,5.41,22.1,36.8,59.2,< 0,< 0,< 0,< 0
Cc1ccc(NC(=O)c2ccc(CN3CCN(C)CC3)cc2)cc1Nc1nccc(-c2cccnc2)n1,87.6,50.2,6.65,< 0,< 0,60.6,98.3,< 0,< 0,0.104,< 0
Cc1ccccc1NC(=O)Nc1cccc([N+](=O)[O-])c1,121,111,8.58,< 0,2.93,3.72,73.7,6.45,< 0,3.59,< 0
CC(C)CCN1C(=O)C(C2=NS(=O)(=O)c3cc(NS(C)(=O)=O)ccc3N2)=C(O)[C@@H]2[C@H]3CC[C@H](C3)[C@@H]21,99.3,109,6.58,9.05,13.6,37.2,56.6,< 0,< 0,1.44,8.86
CCCC(=O)OCCc1ccccc1,114,99.3,0.113,10.7,4.24,8.06,16.5,< 0,< 0,< 0,0.854
CCC(C)(C)c1ccc(CC(C)CN2C[C@@H](C)O[C@@H](C)C2)cc1 (stereo not given in full),100,124,-1.79,< 0,4.53,89.6,82,< 0,< 0,< 0,< 0
CCc1c(OCC2CCC2)c2cc(F)ccc2[nH]c1=O,78.6,52.7,-2.38,14.3,2.83,26.9,36,7.14,< 0,< 0,< 0
NCc1ccc(S(N)(=O)=O)cc1,83.8,129,6.22,7.26,15.6,24,96.5,< 0,< 0,< 0,< 0
COc1ccc(C[C@@H](C)[C@@H](C)Cc2ccc(OC)c(OC)c2)cc1OC,81.9,77.7,5.15,10.5,23.6,13.7,63,< 0,< 0,< 0,< 0
NC(=O)c1nccn([C@@H]2O[C@H](CO)[C@@H](O)[C@H]2O)c1=O,91.2,105,4.39,5.72,19.8,11.7,53.8,< 0,< 0,7.58,< 0
CC1CCc2c(N3CCC(O)CC3)c(F)cc3c(=O)c(C(=O)O)cn1c23 (stereo not given),84.2,87.6,2.9,< 0,11.7,69.7,98.8,< 0,< 0,1.04,6.66
CC(C)(C)OC(=O)NCc1ccc(C(=O)N[C@H]2CCOC2=O)cc1,96.9,115,14.5,5.05,< 0,18.3,17.2,< 0,< 0,< 0,< 0
COc1ccccc1NC(=O)c1ccccc1Sc1ccc([N+](=O)[O-])cc1,85.2,108,-1.52,17.1,14.1,-1.69,81,7.24,1.71,3.21,8.85
COc1ccc(C2CNC(=O)C2)cc1OC1CCCC1 (stereo not given),95.4,125,-2.26,< 0,12,28.3,40.1,< 0,< 0,8.32,7.49
CC(C)(C)c1ccc(C(=O)NC(=O)N2CCCc3ccccc32)cc1,94.6,101,-0.159,< 0,< 0,-6.14,-5.88,< 0,< 0,< 0,< 0
CCOC(=O)N1CCN(c2ccc(Cl)cc2)CC1,90.5,83.4,-3.4,17.5,< 0,6.16,24.1,< 0,< 0,< 0,8.21
CCc1cc(O)c(Oc2ccc(C(N)=O)cc2F)cc1F,116,100,3.65,18.7,17.8,54.5,62.6,< 0,< 0,< 0,< 0
NNC(=O)c1ccncc1,94.3,96.5,8.54,< 0,4.24,40.1,71.2,< 0,< 0,17.1,< 0
O=C(CCc1ccc2c(c1)OCO2)NCc1ccc(-c2ccccc2F)cc1,87.7,94.9,8.8,< 0,< 0,-4.07,-11.2,4.23,< 0,< 0,< 0
N#Cc1c(F)c(Cl)c(NCc2ccccc2)c(C#N)c1F,102,-2.81,2.78,20.8,49.5,56.1,95.3,< 0,20.5,2.47,52.5
